# Compounds with a hit are over-represented: about 5.9% of the library has one in this group of screens.
# NR0B1 inh: DAX1 (NR0B1) inhibitors, primary screen, cell-based, HEK293, Gal4-DAX1, luciferase luminescence. Nuclear receptor subfamily 0 group B member 1 (Homo sapiens), P51843. HEK293 Gal4-DAX1 luciferase reporter. inhibition, % at 6.75 µM. 340,000 compounds, 0.99% hits;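 active = inhibition above the mean over all tested compounds plus 3 SD, cut at about 4.2% in these data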;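 also: 0% = DAX1-transfected cells with DMSO and 100% = empty-vector control cells with DMSO; inhibition shows as a rise in luminescence from relieved DAX1 repression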
# AHR activator: AHR activators, primary screen, cell-based, luminescence, luciferase reporter, human | Aryl hydrocarbon receptor (Homo sapiens), P35869 | AHR-responsive luciferase reporter cells | activation, % at 5 µM | 320,000 compounds, 2.5% hits | AID 2796, 2010; in the data active = activation above about 47%;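 also: 0% = vehicle wells and 100% = reference agonist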
# Target sequence (P35869 whole entry, looked up): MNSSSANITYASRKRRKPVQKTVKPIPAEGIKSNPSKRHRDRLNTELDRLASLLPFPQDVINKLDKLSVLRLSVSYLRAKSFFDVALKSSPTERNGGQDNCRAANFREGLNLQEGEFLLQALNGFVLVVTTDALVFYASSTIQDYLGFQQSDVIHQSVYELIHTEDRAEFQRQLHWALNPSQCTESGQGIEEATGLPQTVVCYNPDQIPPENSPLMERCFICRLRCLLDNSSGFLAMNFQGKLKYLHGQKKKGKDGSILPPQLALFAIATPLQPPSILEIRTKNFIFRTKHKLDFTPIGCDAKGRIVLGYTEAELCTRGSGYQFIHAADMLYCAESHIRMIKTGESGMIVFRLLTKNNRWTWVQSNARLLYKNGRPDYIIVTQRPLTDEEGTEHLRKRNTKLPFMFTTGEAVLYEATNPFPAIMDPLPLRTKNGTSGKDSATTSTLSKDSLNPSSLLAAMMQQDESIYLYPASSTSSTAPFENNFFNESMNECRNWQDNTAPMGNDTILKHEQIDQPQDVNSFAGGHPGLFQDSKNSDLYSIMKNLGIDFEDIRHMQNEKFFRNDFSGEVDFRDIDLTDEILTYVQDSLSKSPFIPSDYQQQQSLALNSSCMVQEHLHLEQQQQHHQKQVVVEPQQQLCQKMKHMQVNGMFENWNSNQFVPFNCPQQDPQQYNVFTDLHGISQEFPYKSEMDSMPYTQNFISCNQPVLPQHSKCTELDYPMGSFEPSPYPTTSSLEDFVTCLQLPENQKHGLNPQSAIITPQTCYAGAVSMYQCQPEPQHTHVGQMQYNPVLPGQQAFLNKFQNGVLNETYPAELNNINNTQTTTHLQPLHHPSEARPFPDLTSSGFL
# HSF-1 act: HSF-1 activators, primary screen, NIH3T3-HGL cells, MG132 stress, luminescence, single point. NIH3T3-HGL HSF-1 luciferase reporter, 8 h; 100% = twice DMSO control signal. activation, % at 9 µM. 300,000 compounds, 1.7% hits. AID 504408, 2011;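 active = mean replicate activation of at least 50% with a set share of replicates each reaching 50%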;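 also: 0% = median of the neutral control wells and 100% = twice that signal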
# GAA850 FXN act: FXN promoter activators, primary screen, cell-based, luciferase luminescence, HEK293 lucGAA850. HEK293 lucGAA850 FXN promoter luciferase reporter, 24 h; percent of 10 µM SAHA response. activation, % at 6 µM. 360,000 compounds, 0.56% hits. AID 540364, 2011;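 active = activation above the average of all compounds screened plus 3 SD, cutoff fixed separately per campaign, cut at about 7.5% in these data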;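 also: 0% = DMSO wells and 100% = 10 µM SAHA wells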
# HSP90 inh: HSP90 inhibitors, primary screen, cell lysate, luminescence. inhibition, % at 5.6 µM. Rabbit reticulocyte lysate, luciferase refolding luminescence, 3 h. 290,000 compounds, 0.91% hits;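 active = inhibition above the screen-wide mean plus 3 SD, computed separately per campaign, cut at about 16% in these data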;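 also: 0% = DMSO wells and 100% = 60 µM geldanamycin wells; inhibitors lower the luminescence because luciferase stays unfolded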
# HSF1 inh: HSF1 inhibitors in luciferase reporter cells, primary screen, cell-based, NIH3T3, luminescence. NIH3T3-HGL HSE-luciferase, MG132-induced, luminescence 8 h; stronger effect = lower value. activity change, negative = inhibition, % at 7.5 µM (by protocol). 300,000 compounds, 0.77% hits. AID 2098, 2009;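 active = more than half of replicate wells show activity change below -50%, luminescence cut by over half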;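 also: luciferase reports HSF-1 transcriptional activity via heat shock element; 0% = median of DMSO wells and -100% = zero luminescence signal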
# AHR act cf: AHR activators, confirmation, cell-based, luminescence, luciferase reporter, human; activation, % at 9 µM; shares compounds with AHR activator; 2,300 compounds, 87% hits; human cells, AHR-responsive luciferase reporter; AID 2845, 2010; in the data active = activation above about 49%;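 also: HepG2 hepatoma cells carrying a DRE-driven firefly luciferase reporter; 0% = vehicle wells and 100% = reference agonist wells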
# PXR act counter: human PXR activators, counter-screen for AHR activator project, cell-based, luciferase luminescence. shares compounds with AHR activator. cell-based PXR reporter. activation, % at 11.6 µM. 2,300 compounds, 88% hits. AID 434939, 2010; in the data active = activation above about 11%;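 also: human hepatoma DPX-2 cells expressing full-length human PXR; 0% = DMSO and 100% = reference agonist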
# * hit, by the source's call; ? = inconclusive; . = no result shown.
SMILES,NR0B1 inh,AHR activator,HSF-1 act,GAA850 FXN act,HSP90 inh,HSF1 inh,AHR act cf,PXR act counter
OCCC#Cc1c(-c2ccsc2)sc2ccccc12,1.4,85.8*,-6.5,-1.0,-1.3,1.6,62.0*,12.9*
Cc1ccc(-c2cc(-c3cccc(F)c3)n[nH]2)c(O)c1,5.0*,126.0*,37.2,3.5,-2.6,9.9,141.8*,15.9*
COc1ccc(C(=O)NCc2nnc(SCC(=O)NCCc3ccccc3)o2)cc1,0.1,1.4,16.3,-0.8,2.5,2.0,.,.
COc1ccc(/C=N/Nc2nncn2N)cc1Br,1.5,88.4*,77.9*,-1.6,0.0,47.2,40.9,11.9*
CN(C)C(=O)Nc1ccccc1CC[N+](=O)[O-],1.1,11.6,36.5,1.2,-2.1,9.1,.,.
O=C(N/N=C/c1c[nH]c2ccccc12)c1cc(-c2ccc3ccccc3c2)n[nH]1,-0.9,145.3*,49.8,0.4,5.6,19.8,52.6*,11.7*
O=C(O)c1ccc(N/N=C/C2=Cc3ccccc3OC2)cc1,10.7*,121.6*,36.1,5.8,15.6,15.1,83.0*,18.3*
N#Cc1ccc(C(=O)Nc2cc(S(=O)(=O)Nc3ccc(Cl)cc3)ccc2N2CCCCC2)cc1,-0.7,104.9*,-13.1,1.4,-1.0,9.2,57.7*,119.1*
CCCN(CC(=O)Nc1ccccc1C)C(=O)CCNC(=O)c1ccccc1Cl,1.6,2.0,20.8,1.1,.,2.1,.,.
CCc1ccc(N(C(=O)CNC(=O)c2ccco2)C(C(=O)NC2CCCC2)c2cccnc2)cc1 (stereo not given),0.5,-1.8,11.5,1.7,-1.1,-0.4,.,.
COc1cc(-c2ccc3sc(-c4ccsc4)c(C#CCO)c3c2)cc(OC)c1OC,-3.6,80.0*,.,-1.4,.,.,60.5*,12.6*
Nc1c(C(=O)c2ccccc2)oc2ccc(Br)cc12,5.7*,79.3*,62.6*,3.8,-4.9,28.8,119.9*,12.4*
CCOc1ccc(OCC)c(NC(=O)CSCCc2ccccn2)c1,0.6,1.7,-9.3,3.2,-2.4,9.2,.,.
CCOCC(=O)Nc1c(C(=O)Nc2ccc3c(c2)OCO3)oc2ccccc12,0.9,102.4*,1.9,3.7,-4.8,2.7,105.6*,51.1*
O=C1CSC(c2cccnc2)N1CCc1ccccn1 (stereo not given),3.6,-0.8,-8.3,0.6,-2.0,-4.1,.,.
O=C(Nc1sc2c(c1C(=O)O)CCCCC2)c1ccco1,-0.1,14.2,22.1,4.3,8.0,-7.1,.,.
CCN(CC)C1CCN(Cc2cn[nH]c2-c2ccc(OC)c(F)c2)C1 (stereo not given),.,-2.8,13.8,2.4,-1.5,-2.8,.,.
O=C(Cn1c(NCCCO)nc2ccccc21)c1ccc(Cl)cc1Cl,1.2,120.3*,5.2,1.5,2.9,-2.9,121.9*,20.2*
CCOc1ccc(NC(=S)N2CCC(C(=O)c3ccc(OC)cc3)CC2)cc1,-0.2,.,.,-1.0,.,.,.,.
Cc1nn(Cc2ccc([N+](=O)[O-])cc2)c(=O)n1-c1cccc(Cl)c1,-0.2,3.0,20.4,1.8,-0.5,-0.8,.,.
COc1ccc(C(=O)NC(=S)Nc2cc(C)ccn2)cc1[N+](=O)[O-],1.6,82.2*,-8.0,6.4,3.2,-8.4,109.2*,12.5*
Cc1cc(OC(C)C(=O)NCc2ccncc2)c2c(C)cc(=O)oc2c1 (stereo not given),1.5,7.5,15.5,-1.3,-2.6,-3.4,.,.
Cc1ccccc1CSCc1nc(N)nc(Nc2ccccc2C)n1,0.1,-1.7,21.5,2.3,-3.1,21.0,.,.
CC(C)(C)C(=O)CSc1nc2ncc(Br)cc2[nH]1,-0.3,83.8*,23.4,-0.7,4.6,-0.8,56.9*,125.1*
Cc1ccc(NC(=O)c2ccc(NC(=O)C3CCCCC3C(=O)O)cc2)cc1 (stereo not given),0.6,-5.3,-8.4,-7.5,1.0,-2.8,.,.
SMILES,NR0B1 inh,AHR activator,HSF-1 act,GAA850 FXN act,HSP90 inh,HSF1 inh,AHR act cf,PXR act counter
O=C(/C=C/c1c[nH]c2ccccc12)c1ccccc1,2.1,92.9*,46.9,5.5,-3.7,35.0,105.4*,28.2*
Fc1ccc(-[n+]2nc(Nc3ccccc3)sc2-c2cccc(Cl)c2Cl)cc1,-0.2,112.9*,12.3,-1.6,-3.5,3.7,10.9,92.5*
COC(=O)c1c(NC(=O)CS(=O)(=O)c2ccccc2)sc(C)c1C,-0.7,3.7,7.8,-3.3,.,0.7,.,.
COc1ccc(/C=N/N=C(\N)c2nonc2N)cc1,-2.0,.,1.5,1.3,12.3,-3.3,.,.
CC1CCN(C(=O)c2cc(-c3ccco3)on2)CC1,0.3,97.4*,17.4,3.0,4.0,26.4,128.0*,30.7*
CCOc1ccc(Cl)cc1-c1cc(C(=O)NCc2cc(C(F)(F)F)cc(C(F)(F)F)c2)[nH]n1,.,.,.,0.0,.,.,.,.
O=C(CCCCl)NC1=NN(c2ccccc2)C(=O)C1,0.5,1.6,.,-0.6,0.7,.,.,.
O=C(NC(=S)Nc1ccccc1N1CCOCC1)c1ccccc1F,0.1,95.3*,9.7,1.3,-0.3,-7.6,73.0*,31.3*
Cc1ccc(-c2[nH]ncc2C(=O)c2cccc(F)c2)c(O)c1,-0.7,9.2,?,0.6,6.6,17.3,.,.
CON/C=C(\C=Nc1ccc(C(F)(F)F)cc1)c1ncc(C(F)(F)F)cc1Cl,1.8,107.6*,-21.5,1.4,2.3,0.6,103.4*,30.8*
COc1ccc(NC(=O)c2ccc(Cl)nc2)cc1S(=O)(=O)N1CCCCC1,-1.7,121.4*,2.0,-1.7,-4.0,-7.4,84.8*,63.4*
C=CCNc1nc2ccccc2c(=O)[nH]1,0.8,94.2*,-0.5,4.2,-1.9,-2.2,8.4,8.7
CN1CCN(c2ccc(NC(=O)c3sc4ccccc4c3Cl)cc2)CC1,3.0,80.1*,-50.2,0.9,-0.7,-46.8,48.5*,.
Cc1cccc(N2CC(C)Cn3c2nc2c3c(=O)[nH]c(=O)n2C)c1 (stereo not given),-1.3,0.5,14.0,1.5,-2.6,-5.0,.,.
Cc1cc(C)c2c(c1)SC1=NC(c3ccccc3)(C(F)(F)F)NC(=O)N12 (stereo not given),0.1,91.0*,8.8,1.1,1.9,-1.3,66.2*,21.1*

# Source: PubChem BioAssay (several laboratories)
